Data taken from PubChem BioAssay (NCI).
The panel holds about 83,000 compounds, 20% with a hit somewhere; the sample as a whole holds those more often.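 Step 1: grow cells in 96-well plates. Step 2: add test compound at a single concentration. Step 3: incubate 48 h. Step 4: record percent growth.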 Calls of active or inactive are those of the source. How the source made its calls: active means growth percent below 10; inactive means the rest.

tested on: HCC-2998 colon; test: NCI-60 one-dose screen, 48 h (100 = growth as untreated, 0 = no growth, -100 = all killed); settings: 10 µM unless noted

| Compound | growth |
| --- | --- |
| Clc1ccc(CCC(Cn2ccnc2)Sc2c(Cl)cccc2Cl)cc1 (stereo unspecified) | 56.6% (inactive) |
| COC1CC2CCC(C)C(O)(O2)C(=O)C(=O)N2CCCCC2C(=O)OC(C(C)CC2CCC(O)C(OC)C2)CC(=O)C(C)C=C(C)C(O)C(OC)C(=O)C(C)CC(C)/C=C/C=C/C=C1C (stereo unspecified) | 50.4% (inactive) |
| O=C(OC[C@H]1O[C@H](OC(=O)c2cc(O)c(O)c(OC(=O)c3cc(O)c(O)c(O)c3)c2)[C@H](OC(=O)c2cc(O)c(O)c(OC(=O)c3cc(O)c(O)c(O)c3)c2)[C@@H](OC(=O)c2cc(O)c(O)c(OC(=O)c3cc(O)c(O)c(O)c3)c2)[C@@H]1OC(=O)c1cc(O)c(O)c(OC(=O)c2cc(O)c(O)c(O)c2)c1)c1cc(O)c(O)c(OC(=O)c2cc(O)c(O)c(O)c2)c1 | 1.77% (active) |
| CC(C)(C)c1ccc(C(O)CCCN2CCC(C(O)(c3ccccc3)c3ccccc3)CC2)cc1 (stereo unspecified) | -90.1% (active) |
| CCCCc1nc(Cl)c(CO)n1Cc1ccc(-c2ccccc2-c2nn[nH]n2)cc1 | 104% (inactive) |
| CCCCN(CCCC)CCCOC(=O)c1ccc(N)cc1 | 87.6% (inactive) |
| CO[C@H]1CC(O[C@@H]2/C(C)=C/C[C@@H]3C[C@@H](C[C@]4(CC[C@H](C)[C@@H](C5CCCCC5)O4)O3)OC(=O)[C@@H]3C=C(C)/C(=N/O)[C@H]4OC/C(=C\C=C\[C@@H]2C)[C@]43O)O[C@@H](C)C1O (stereo partly specified) | -78.1% (active) |
| CC[C@@H]1OC(=O)[C@H](C)[C@@H](O[C@H]2C[C@@](C)(OC)[C@@H](O)[C@H](C)O2)[C@H](C)[C@@H](O[C@@H]2O[C@H](C)C[C@H](N(C)C)[C@H]2O)[C@](C)(O)C[C@@H](C)[C@@H]2N[C@@H](COCCOC)O[C@H]([C@H]2C)[C@]1(C)O | 98.9% (inactive) |
| Nc1c2ccccc2nc2ccccc12 (tested in a mixture with another compound) | 28.7% (inactive) |
| CC[C@H](C)C(=O)O[C@H]1C[C@@H](C)C=C2C=C[C@H](C)[C@H](CC[C@@H]3C[C@@H](O)CC(=O)O3)[C@H]21 | 97.5% (inactive) |
| NC(N)=NN=c1c(=O)c2ccccc2c1=O | 112% (inactive) |
